This passage reports growth results from PubChem BioAssay (NCI).

Structures are written as SMILES. This is part of a sample that, as a whole, favours compounds with a hit. Of some 83,000 tested, about 20% had one in any assay.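 Method: cells in 96-well plates; compound added at one concentration; 48 h incubation; percent growth measured; values under 10 scored active.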 A number with no mark means an inactive call. Active and inactive are the calls of the source.

Test systems include BT-549 breast; MDA-MB-435 melanoma; SW-620 colon; MCF7 breast; HCT-116 colon; HCC-2998 colon; KM12 colon.
Common to all, as to test: NCI-60 one-dose screen, 48 h (100 = growth as untreated, 0 = no growth, -100 = all killed)
Holding throughout (settings): 10 µM unless noted

Take `COc1ccc(-c2nc(C#N)c(NCC(c3ccco3)N3CCCC3)o2)cc1` (stereo not given): the growth in the test on BT-549 breast is 66.7%; in the test on MDA-MB-435 melanoma, -23.5% (active); in the test on SW-620 colon, 27.3%; with MCF7 breast, 19.6%; in the test on HCT-116 colon, 27%; in the test with HCC-2998 colon it was 67%. Further, in the test with KM12 colon, the growth was 33.8%.

Regarding `CN(C)CSc1nc2ccccc2s1`, the growth in the test on BT-549 breast is 81.1%; with MDA-MB-435 melanoma it was 99.9%; with SW-620 colon, 104%; with MCF7 breast, 87.3%; in the test with HCT-116 colon, 89.7%; with HCC-2998 colon, 97.7%. For the same molecule, in the test with KM12 colon, the growth is 98.3%.

For the molecule `C#Cc1cccc(Nc2ncnc3ccc(NC(=O)c4ccccc4)cc23)c1`, the growth with BT-549 breast was 74.6%; in the test with MDA-MB-435 melanoma, 84%; in the test with SW-620 colon, 100%; with MCF7 breast it was 72.1%; in the test on HCT-116 colon, 76%; with HCC-2998 colon, 97.7%. The growth with KM12 colon is 90%.

Regarding `COc1ccc(NC(=O)c2ccc(Nc3ncnc4[nH]c(C)c(C)c34)cc2)cc1`, the growth is 99.1% with BT-549 breast; 108% with MDA-MB-435 melanoma; 102% with SW-620 colon; 100% in the test on MCF7 breast; 106% in the test on HCT-116 colon; 104% in the test with HCC-2998 colon. Moreover, in the test with KM12 colon, the growth was 103%.

Take `FC(F)(F)c1ccc2c(Nc3cccc(C4CC(c5ccccc5)=NN4c4ccc(Cl)cc4)c3)ccnc2c1` (stereo not given): the growth in the test on BT-549 breast was 55.7%; with MDA-MB-435 melanoma it was 38%; with SW-620 colon, -17.3% (active); with MCF7 breast, 11.5%; in the test on HCT-116 colon, -3.98% (active); with HCC-2998 colon, 66.5%. Besides, the growth with KM12 colon is 15.5%.

On to `Cc1c(Br)cccc1NC(=O)c1sc2nc3c(cc2c1N)CN(Cc1ccccc1)CC3`, for which the growth with BT-549 breast was 29.3%; with MDA-MB-435 melanoma, -42.9% (active); in the test on SW-620 colon, 18.4%; in the test with MCF7 breast, 14.9%; in the test on HCT-116 colon it was 16.8%; in the test on HCC-2998 colon, 41.1%. For the same molecule, the growth in the test with KM12 colon was 23.5%.

For the molecule `Cc1cnc(SCc2ccc(Cl)cc2)[nH]c1=S`, the growth was 108% in the test on BT-549 breast; 104% with MDA-MB-435 melanoma; 111% in the test with SW-620 colon; 95.6% in the test with MCF7 breast; 101% with HCT-116 colon; 108% in the test with HCC-2998 colon. Also, in the test on KM12 colon, the growth is 96.3%.

For the molecule `COc1ccc(N(C)c2nc(Cl)nc3ccn(C)c23)cc1`, the growth with BT-549 breast is -4.36% (active); in the test on MDA-MB-435 melanoma, -26.4% (active); in the test on SW-620 colon it was 21.9%; in the test with MCF7 breast it was 13.6%; in the test with HCT-116 colon it was -7.01% (active); in the test on HCC-2998 colon, 15.8%. Further, the growth with KM12 colon is 5.77% (active).

Regarding `C=C1C(=O)O[C@H]2[C@H]1CC/C(C=Nc1c(N)cc(F)cc1Br)=C\CC[C@@]1(C)O[C@@H]21`, the growth in the test with BT-549 breast was 84.8%; in the test with MDA-MB-435 melanoma, 83.2%; with SW-620 colon it was 26.5%; in the test with MCF7 breast it was 24.4%; in the test with HCT-116 colon, 48.2%; in the test on HCC-2998 colon, 109%. Moreover, in the test with KM12 colon, the growth is 98.8%.

As for `Nc1n[nH]c2cccc(C#Cc3cccc(NC(=O)c4cc(N5CCOCC5)cc(C(F)(F)F)c4)c3)c12`, the growth was 63.4% in the test on BT-549 breast; 45.8% in the test with MDA-MB-435 melanoma; 46.6% in the test on SW-620 colon; 46.6% in the test with MCF7 breast; 19.4% in the test with HCT-116 colon; 31.3% in the test on HCC-2998 colon. For the same molecule, the growth with KM12 colon was 54.5%.

`CC(=O)[C@@H]1CC[C@]2(C(=O)O)CC[C@]3(C)[C@H](CC[C@@H]4[C@@]5(C)Cc6c([nH]c7ccccc67)C(C)(C)[C@@H]5CC[C@]43C)[C@@H]12`: the growth in the test with BT-549 breast is 71.9%; in the test on MDA-MB-435 melanoma it was 81.2%; in the test on SW-620 colon, 54.5%; in the test on MCF7 breast, 38.6%; in the test on HCT-116 colon it was 43.5%; with HCC-2998 colon, 80.5%. Further, in the test on KM12 colon, the growth was 42.2%.

On to `CCC[S@@](=O)c1ccc2nc(NC(=O)OC)[nH]c2c1`, for which the growth in the test with BT-549 breast is 79.1%; in the test on MDA-MB-435 melanoma, 16.6%; with SW-620 colon, 71%; in the test with MCF7 breast, 61.9%; in the test on HCT-116 colon, 79.6%; with HCC-2998 colon it was 90%. Besides, the growth in the test on KM12 colon was 65.6%.

Turning to `CC[C@]12C=CCN3CC[C@@]4(c5cc(NC(=O)CCC(=O)O[C@H]6CC[C@H]7[C@@H]8CC[C@H]9CC(=O)CC[C@]9(C)[C@H]8CC[C@]67C)c(OC)cc5N(C)[C@H]4[C@@](O)(C(=O)OC)[C@@H]1OC(C)=O)[C@@H]32`, the growth in the test with BT-549 breast is 58.6%; in the test with MDA-MB-435 melanoma, 76.5%; in the test with SW-620 colon, 85.6%; in the test with MCF7 breast, 48.2%; in the test with HCT-116 colon, 47.5%; in the test with HCC-2998 colon, 97.5%. Besides, the growth in the test on KM12 colon was 74.2%.

Turning to `Cc1cc(C)c2nc(Nc3nc(C)c(C)c(=O)[nH]3)nc(C)c2c1`, the growth with BT-549 breast was 9.69% (active); in the test with MDA-MB-435 melanoma it was 15.7%; in the test on SW-620 colon, 9.96% (active); in the test on MCF7 breast, 3.09% (active); in the test on HCT-116 colon it was 3.76% (active); with HCC-2998 colon, 21.9%. The growth in the test with KM12 colon was 11.3%.

Turning to `O=C(Nc1cc(=O)[nH]c(=O)[nH]1)C(Cl)Cl`, the growth with BT-549 breast was 107%; in the test with MDA-MB-435 melanoma, 110%; in the test with SW-620 colon it was 100%; in the test with MCF7 breast, 97.1%; with HCT-116 colon it was 107%; with HCC-2998 colon, 92.4%. The growth with KM12 colon is 107%.

For `C=C1C(=O)O[C@H]2[C@H]1CC/C(COC(=O)CCCCCCC(=O)OC/C1=C/CC[C@@]3(C)O[C@H]3[C@H]3OC(=O)C(=C)[C@@H]3CC1)=C\CC[C@@]1(C)O[C@@H]21`, the growth in the test with BT-549 breast is 49.4%; in the test on MDA-MB-435 melanoma, 40.4%; with SW-620 colon, 14.8%; in the test on MCF7 breast, 14.8%; in the test with HCT-116 colon, -40.6% (active); in the test on HCC-2998 colon it was 89.3%. Also, the growth in the test with KM12 colon was 61.5%.

Turning to `OCCNc1nc(NCCO)nc(Nc2ccc(C3=NN(c4ccc(Cl)cc4)C(c4ccc(Cl)cc4)C3)cc2)n1` (stereo not given), the growth is 77.1% in the test on BT-549 breast; 58.1% in the test with MDA-MB-435 melanoma; 71.1% in the test with SW-620 colon; 20.4% in the test on MCF7 breast; 48.6% in the test with HCT-116 colon; 56.8% in the test on HCC-2998 colon. In addition, the growth in the test on KM12 colon is 49.8%.

`N#Cc1c(NC(=O)c2cccs2)[n+]([O-])c2cc(C(F)(F)F)ccc2[n+]1[O-]`: the growth in the test with BT-549 breast was 93.9%; in the test on MDA-MB-435 melanoma it was 106%; with SW-620 colon, 89%; in the test on MCF7 breast, 98.7%; with HCT-116 colon, 95.2%; with HCC-2998 colon it was 99.2%. For the same molecule, the growth with KM12 colon is 108%.

On to `C[C@H]1[C@H](C)CC[C@]2(C(=O)OCCOCCOCC[P+](c3ccccc3)(c3ccccc3)c3ccccc3)CC[C@]3(C)C(=CC[C@@H]4[C@@]5(C)CC[C@H](OC(=O)C(Cl)Cl)C(C)(C)[C@@H]5CC[C@]43C)[C@H]12`, for which the growth with BT-549 breast was -66.3% (active); with MDA-MB-435 melanoma it was -24.1% (active); with SW-620 colon it was 12.5%; with MCF7 breast, 2.81% (active); with HCT-116 colon, -36.3% (active); in the test with HCC-2998 colon, 19.1%. The growth in the test with KM12 colon was 7.09% (active).

Turning to `N#CC(C#N)=C1NC(c2ccccc2)=C(c2ccccc2)C(c2ccccc2Cl)=C1C#N`, the growth with BT-549 breast was 86.2%; in the test on MDA-MB-435 melanoma, 114%; in the test on SW-620 colon it was 110%; with MCF7 breast, 97.1%; in the test on HCT-116 colon, 94.1%; in the test on HCC-2998 colon, 99.5%. For the same molecule, the growth with KM12 colon was 113%.

`O=Cc1[nH]c(Sc2ccccc2)c2ccccc12`: the growth in the test on BT-549 breast was 53.4%; in the test on MDA-MB-435 melanoma it was 81.7%; in the test on SW-620 colon it was 81.1%; with MCF7 breast, 72.2%; in the test on HCT-116 colon, 60.6%; in the test on HCC-2998 colon, 109%. Further, in the test on KM12 colon, the growth was 81.2%.

Turning to `COc1cc(C2=NN(C=O)C(c3cccc(Nc4ccnc5cc(C(F)(F)F)ccc45)c3)C2)cc(OC)c1OC` (stereo not given), the growth with BT-549 breast is 56.1%; in the test on MDA-MB-435 melanoma, 43.5%; in the test on SW-620 colon, 64.6%; in the test on MCF7 breast it was 38.4%; in the test on HCT-116 colon, 58.4%; in the test on HCC-2998 colon, 70.1%. Also, the growth with KM12 colon was 59.7%.

With `CN(CCC#N)C(=O)Nc1ccccc1`, the growth was 102% in the test with BT-549 breast; 107% with MDA-MB-435 melanoma; 103% in the test with SW-620 colon; 100% in the test on MCF7 breast; 109% in the test with HCT-116 colon; 108% with HCC-2998 colon. Moreover, in the test on KM12 colon, the growth is 104%.

With `COc1ccccc1-c1ccc2nc(NC(=O)Nc3cc(C(F)(F)F)cc(C(F)(F)F)c3)sc2c1`, the growth was 13.2% with BT-549 breast; 10.9% in the test on MDA-MB-435 melanoma; 11.9% in the test with SW-620 colon; 4.1% (active) with MCF7 breast; 4.85% (active) in the test on HCT-116 colon; 11.8% in the test on HCC-2998 colon. For the same molecule, in the test with KM12 colon, the growth was 3.63% (active).

Turning to `O=C1[C@@H](OS(=O)(=O)CC(F)(F)F)[C@H](c2ccc(F)cn2)N1c1cc2c3ccccc3ccc2c2ccccc12`, the growth in the test with BT-549 breast was 66.2%; in the test with MDA-MB-435 melanoma, 30.5%; in the test with SW-620 colon it was 47.6%; with MCF7 breast it was 64%; with HCT-116 colon it was 79.3%; with HCC-2998 colon, 105%. Also, the growth in the test with KM12 colon is 87%.
